NOMO-1 viab: NOMO-1 AML cell viability reduction, primary screen, STK33 inhibitor project, CellTiter-Glo luminescence; NOMO-1 AML viability, 72 h; inhibition, % (no concentration beside the values); 37,000 compounds, 7.5% hits; AID 2330, 2010; in the data active = inhibition above about 80%; inconclusive = no clear call, values can overlap the other calls
ROS inducer: ROS inducers in U2OS cancer cells, primary screen, cell-based, H2DCF-DA fluorescence; U2OS ROS induction; ROS induction (% of piperlongumine), % at 10 µM; 46,000 compounds, 2% hits; AID 624156, 2012; in the data active = ROS induction above about 79%, passing the limit was not always enough; inconclusive = no clear call, values can overlap the other calls;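 also: 0% = DMSO vehicle median and 100% = reference compound median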
PD-1 reversal: activators reversing PD-1 mediated T-cell inhibition, primary screen, luminescence, primary human CD4 T cells, PD-L1 beads | CellTiter-Glo 96 h | activation, % (no concentration beside the values) | 29,000 tested, under 10 active | AID 2316, 2010; call rule not given here;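 also: 0% = median vehicle wells and 100% = positive control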
YB-1 expr inh: inhibitors of YB-1 gene expression, primary screen, cell-based, fluorescence; U2OS, qRT-PCR YB-1 vs CDIP delta delta Cp, 16 h; stronger effect = higher value; zero = DMSO, each unit about twofold; delta delta Cp (YB-1 minus CDIP) (test concentration not listed); 30,000 compounds, 0.37% hits;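 active = delta delta Cp rounded down to an integer at or above 3, about 3 SD of DMSO wells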;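 also: higher means less YB-1 transcript or more CDIP transcript relative to DMSO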
Active calls of the source: *; ? = inconclusive; · = no result shown. The sample as a whole holds a higher share of hits than the screen did.

SMILES	NOMO-1 viab	ROS inducer	PD-1 reversal	YB-1 expr inh
O=C1CCCC(O)=C1C=Nc1cccc2ccccc12	42.5	35.6	-0.5	-0.243
COC(=O)C1=CN(C(C(=O)OC)c2ccccc2)C=C(C(=O)OC)C1c1ccc(F)cc1 (configuration not stated)	·	35.0	·	·
Cc1c(C2CCN(CCc3ccccc3)CC2)noc1-c1ccc(Cl)cc1	92.9*	?	·	-0.202
C[C@H]1CN([C@@H](C)CO)C(=O)Cc2cc(NC(=O)Nc3ccc(C(F)(F)F)cc3)ccc2O[C@@H]1CN(C)Cc1ccc2c(c1)OCO2	5.3	6.9	·	-0.217
Cc1ccc(S(=O)(=O)Nc2cccc3c2O[C@H](CN(C)Cc2ccc(Oc4ccccc4)cc2)[C@H](C)CN([C@H](C)CO)C3=O)cc1	?	125.0*	-1.0	0.0934
C[C@@H]1CN([C@@H](C)CO)C(=O)c2cc(NS(=O)(=O)c3ccc(F)cc3)ccc2O[C@H]1CN(C)Cc1ccc(Cl)c(Cl)c1	?	37.0	-2.1	-0.151
COc1ccc(NS(=O)(=O)Cc2ccccc2)cc1	·	-6.0	·	·
Cc1nc2nc[nH]n2c(=O)c1NS(=O)(=O)c1ccc2c(c1)CCCC2	-5.4	-7.5	1.9	·
CCN(CC)C(=S)NC(=S)c1ccc(C)cc1	121.9*	-1.1	-6.8	-0.255
Cc1ccc(NC(=O)CN(c2ccc(Cl)c(C(F)(F)F)c2)S(C)(=O)=O)cc1	91.3*	-4.4	-6.8	·
N#CCCn1c(-c2cncs2)nc2ccccc21	·	-3.1	·	·
Cc1ccc(S(=O)(=O)Nc2cccc3c2O[C@H](CN(C)Cc2ccc(Oc4ccccc4)cc2)[C@@H](C)CN([C@@H](C)CO)C3=O)cc1	12.3	20.9	1.9	-0.193
COc1ccc(NC(=O)Nc2cccc3c2O[C@H](CN(C)C(=O)Nc2ccc(C(F)(F)F)cc2)[C@@H](C)CN([C@H](C)CO)C3=O)cc1	23.1	-14.0	·	-0.516
Cc1ccc(C(=O)CC2(O)C(=O)N(Cc3cccc4ccccc34)c3ccccc32)cc1 (configuration not stated)	32.2	·	·	·
COc1ccc(S(=O)(=O)Nc2cccc3c2O[C@H](CN(C)Cc2ccc(C(=O)Nc4ccccc4N)cc2)[C@H](C)CN([C@@H](C)CO)C3=O)cc1	127.2*	17.4	-2.1	-0.153
COc1ccc(NC(=O)CSc2nc(-c3ccccc3)cc(C(F)(F)F)n2)c([N+](=O)[O-])c1	12.8	-19.9	-0.8	·
O=C(Cn1cnc2c(nnn2Cc2ccc(Cl)cc2)c1=O)NC1CCCCC1	·	-11.7	·	·
C[C@H]1CN([C@@H](C)CO)C(=O)c2cc(NS(=O)(=O)c3ccc(Cl)cc3)ccc2O[C@@H]1CN(C)Cc1ccc(C(F)(F)F)cc1	110.7*	80.6*	-5.6	0.227
Cc1oc(-c2cccc(Cl)c2)nc1CSc1nc2c(c(=O)[nH]1)CCCC2	·	-14.4	·	·
CO[C@H]1C[C@@H]2CC[C@@H](C)[C@@](O)(O2)C(=O)C(=O)N2CCCC[C@H]2C(=O)O[C@H](C(C)CC2CC[C@@H](O)[C@H](OC)C2)CC(=O)[C@H](C)/C=C(\C)[C@@H](O)[C@@H](OC)C(=O)[C@H](C)C[C@H](C)/C=C/C=C/C=C\1C (some centres not stated)	40.2	?	-5.1	0.175
C[C@@H]1CCCCO[C@H](CN(C)S(=O)(=O)c2ccc(F)cc2)[C@@H](C)CN([C@H](C)CO)C(=O)c2cc(NS(=O)(=O)c3cccs3)ccc2O1	25.8	22.8	-1.6	-0.132
COc1ccc(CN2C(=O)C(O)(CC(=O)c3cccnc3)c3ccccc32)cc1OC (configuration not stated)	106.5*	16.7	-4.5	·
COc1ccc(S(=O)(=O)Nc2cccc3c2O[C@H](CN(C)Cc2ccc(C(=O)Nc4ccccc4N)cc2)[C@@H](C)CN([C@H](C)CO)C3=O)cc1	55.2	48.0	0.4	0.143
CCOC(=O)C(N)Cc1ccccc1 (configuration not stated)	-17.6	-2.8	0.6	-0.237
CCCCCC(=O)Cc1cc(O)c(O)c2c1C(=O)Oc1cc(O)c(C(=O)O)c(CCCCC)c1O2	107.7*	-10.1	-9.8	0.553
SMILES	NOMO-1 viab	ROS inducer	PD-1 reversal	YB-1 expr inh
C[C@@H]1CN([C@H](C)CO)C(=O)Cc2cc(NC(=O)Nc3ccc(F)cc3)ccc2O[C@H]1CN(C)Cc1ccc(Oc2ccccc2)cc1	123.3*	-1.4	-1.8	0.0779
O=C1O[C@@H](c2ccccc2)[C@@H](c2ccccc2)N2[C@@H](c3ccccc3OCCO)[C@]3(C(=O)Nc4ccccc43)[C@@H](C(=O)O)[C@H]12	·	6.0	·	-0.0332
Cc1c(Cl)cccc1NC(=O)N1CC(C)Sc2ccccc21 (configuration not stated)	·	-5.4	·	·
C=CCn1c(=S)sc2c(Sc3nnc(-c4ccco4)o3)ncnc21	115.5*	-29.5	-5.6	0.633
C[C@@H]1CN([C@H](C)CO)C(=O)Cc2cc(NC(=O)Nc3ccc(C(F)(F)F)cc3)ccc2O[C@@H]1CN(C)Cc1ccc2c(c1)OCO2	115.0*	26.8	-9.0	-0.177
Cc1ccc(C2=NNC(=O)CC2)cc1	·	-17.7	·	·
CC(=O)N1N=C(c2c(-c3ccccc3)c3cc(Cl)ccc3[nH]c2=O)CC1c1ccco1 (configuration not stated)	·	109.0*	·	·
CCC(C)C(=O)OCC1(c2ccc(C)cc2OC(=O)C(C)C)CO1 (configuration not stated)	117.7*	-2.1	-9.0	0.955
CCNC(=S)Nc1sc2c(c1C#N)CCC(C)C2 (configuration not stated)	18.9	166.9*	-0.2	-0.137
COc1cc(-c2nnc(SCC(=O)c3ccc(Cl)cc3)n2-c2ccccc2)cc(OC)c1OC	51.9	-0.2	-0.9	·
CCSC1=C(C#N)C(=O)NC(C(C)C)S1 (configuration not stated)	36.3	7.5	-0.1	-0.715
Cc1ccc(C)n1-c1ccc(C(=O)OCC(=O)c2ccc(Cl)cc2)cc1	121.4*	13.8	-0.9	-0.0578
CC1CCc2c(sc(NC(=O)c3cc(-c4cccnc4)nc4ccc(Cl)cc34)c2C(N)=O)C1 (configuration not stated)	29.5	·	·	·
C[C@@H]1CN([C@H](C)CO)C(=O)Cc2cc(NC(=O)Nc3ccc(C(F)(F)F)cc3)ccc2O[C@@H]1CN(C)S(C)(=O)=O	86.3*	24.4	-1.9	-0.24
C[C@H](CO)N1C[C@H](C)[C@H](CN(C)Cc2ccc(Oc3ccccc3)cc2)Oc2ccc(NC(=O)Nc3ccc(F)cc3)cc2CC1=O	98.1*	18.4	-3.3	0.309
CCOc1ccc2nc(SCc3nc4ccccc4[nH]3)sc2c1	·	52.1	·	·
O=c1c(Cl)c(N2CCN(c3ccccc3)CC2)cnn1-c1ccccc1	·	-3.9	·	·
COc1ccc(S(=O)(=O)Nc2cccc3c2O[C@H](CN(C)Cc2ccc(C(=O)Nc4ccccc4N)cc2)[C@H](C)CN([C@H](C)CO)C3=O)cc1	128.1*	2.6	-1.1	-0.352
C[C@@H]1CN([C@@H](C)CO)C(=O)c2cc(NC(=O)Nc3ccc(F)cc3)ccc2O[C@@H]1CN(C)C(=O)Nc1ccc(C(F)(F)F)cc1	105.3*	23.8	-2.4	0.231
COc1ccc(C)cc1CN1CCC(CNC(=O)Nc2cc(Cl)ccc2C)CC1	121.8*	15.3	-12.4	·
